RGS12 GoLoco inh: inhibitors of human Gai1-RGS12 GoLoco interaction (red fluorophore); P63096; Gai1:RGS12 GoLoco peptide FP, rhodamine, 10 min; Potency, µM (doses to about 61.6 µM), usual class: inhibitors; actives 0.44% (n = 230,000); AID 880; active = well fitted inhibition curve with a large enough effect, not every such curve was filed as active; inactive = no such curve, though single readings can be large or run the other way; also: nearly all actives have a fitted effect of over 30% in size
Target sequence (P63096 whole entry, looked up): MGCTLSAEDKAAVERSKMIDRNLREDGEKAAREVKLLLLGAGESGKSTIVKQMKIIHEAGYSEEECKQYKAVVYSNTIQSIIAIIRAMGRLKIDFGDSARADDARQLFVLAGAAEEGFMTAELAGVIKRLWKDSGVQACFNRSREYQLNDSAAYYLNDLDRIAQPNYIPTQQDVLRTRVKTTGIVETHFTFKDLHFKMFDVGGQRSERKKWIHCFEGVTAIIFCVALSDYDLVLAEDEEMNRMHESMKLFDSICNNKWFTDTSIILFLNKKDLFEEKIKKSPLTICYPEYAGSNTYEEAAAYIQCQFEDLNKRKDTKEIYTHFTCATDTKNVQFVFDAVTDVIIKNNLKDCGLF
HPGD block: blocks human HPGD enzyme activity | AID 894 | Potency, µM, actives largely listed as inhibitors | purified HPGD, NADH fluorescence kinetic, PGE2 substrate | P15428 | actives 4.3% (n = 150,000); active = well fitted inhibition curve with a large enough effect, not every such curve was filed as active; inconclusive = small, poorly fitted or top-dose-only effect, or another doubt; inactive = no such curve, though single readings can be large or run the other way
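NADH formation kinetics: reaction with 30 uM PGE2 and 1 mM NAD+ (final), 20 nM enzyme, Tris-HCl pH 8 with Tween 20, after 15 min compound preincubation at room temperature. Fluorescence change, last versus first of five reads.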
ALDH1A1 block: blocks purified human ALDH1A1 activity | P00352 | Purified ALDH1A1, NADH fluorescence, propionaldehyde substrate | Potency, µM (highest dose often 75.3 µM), usual class: inhibitors | actives 7.3% (n = 220,000); active = well fitted inhibition curve with a large enough effect, not every such curve was filed as active; inconclusive = small, poorly fitted or top-dose-only effect, or another doubt; inactive = no such curve, though single readings can be large or run the other way
PNC assembly inh: inhibitors of perinucleolar compartment assembly | PC3M PTB-GFP, PNC prevalence imaging, 16 h; stronger effect = lower value | activity change (PNC), negative = inhibition, % at 10 µM | actives 3.1% (n = 140,000);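 active = readout at or below -70, meaning at least 70% loss of cells showing the perinucleolar compartment, a nuclear body marking cancer cells; inconclusive = readout between -30 and a set limit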
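PC3M cells stably expressing PTB-GFP, 750–1000 cells/well, treated 16 h at 37 °C with compound (23 nl of library stock), in duplicate. After paraformaldehyde fixation and Hoechst stain, imaged at 20x; PNC prevalence scored by image analysis.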
HTT aggregate: reduces HttQ103-GFP aggregates in PC12 cells; AID 1688; PC12 HttQ103-GFP aggregates, Acumen cytometry, 40 h; Potency, µM (doses to about 46.1 µM), actives largely listed as inhibitors; actives 1.1% (n = 220,000); also: nearly all actives have a fitted effect of over 60% in size
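Quantitative HTS on tebufenozide-induced (100 nM) PC12 cells stably expressing polyQ103 Huntingtin exon 1–GFP. Reduction of bright GFP aggregates, detected by laser scanning cytometry after lysis, identified actives across the titration.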
HTT ATP protect: protects HTT-Q103 PC12 cells, measured by ATP; actives 0.14% (n = 230,000); PC12 HTT-Q103 induced, cytoprotection, ATP luminescence, 40 h; AID 1471; Potency, µM (series often up to 56.4 µM), hits mostly activators; also: nearly all actives have a fitted effect of over 45% in size
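PC12 cells with ecdysone-inducible HTT exon 1 Q103-GFP, induced with 100 nM tebufenozide and co-treated with library compounds in a dose series (1536-well, 1500 cells/well). Cytoprotection read as ATP content by ATPlite luminescence.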
Hits are given with their value; – = inactive; ? = inconclusive; · = not tested or not shown; [ ] = dose if it differs, or a comment. A selection: hits, their analogues and other compounds. The true share with any hit is near 11%. Unless noted, calls follow the shape of the dose curve; as a rule, active = well fitted curve in the direction sought with a large enough effect; inconclusive = small, poorly fitted or top-dose-only effect, or another doubt; inactive = no such curve, though single readings can be large; an effect the other way counts as inactive or inconclusive.

SMILES	RGS12 GoLoco inh	HPGD block	ALDH1A1 block	PNC assembly inh	HTT aggregate	HTT ATP protect
CCCCN(CCCC)CCNC(=O)CSCc1ccc(C)cc1	–	·	28µM	·	–	–[10 µM]
Cc1ccc(-c2[nH]c3ccccc3c2SCCNC(=O)c2ccc(S(=O)(=O)N3CCOCC3)cc2)cc1	–	–	–	?	–	·
CCc1cc2c(=O)n(Cc3ccco3)c(SCC(=O)N(C)C3CCS(=O)(=O)C3)nc2s1 (centres undefined)	–	·	10µM	·	–	–
NCC(=O)N[C@H](CO)C(=O)O	–[14.2 µM]	–	–[13.5 µM]	·	·	–[10 µM]
COc1ccccc1OCC(=O)Nc1ccc2c(c1)C(=O)N(CC1CCCO1)C2=O (centres undefined)	–	·	4.5µM	·	–	–[10 µM]
CNc1ccnc(-c2ccccc2CN(C)C)n1	–	–	–	·	·	–
COc1ccc(C2C(C(=O)Nc3cccnc3)=C(C)Nc3nc(-c4cccs4)nn32)cc1OC (centres undefined)	–	–	–	-108	–	–[10 µM]
CCCOc1cccc(OCCSc2nc(C)cc(=O)[nH]2)c1	–	–	–	-86	–	–
CC(NC(=S)Nc1ccccc1Cl)C(c1ccccc1)N1CCOCC1 (centres undefined)	–	–	28µM	–	?	·
CCOC(=O)c1nnc(-c2ccccc2)nc1N1CC(C)OC(C)C1 (centres undefined)	–	·	?	·	–[9.22 µM]	–
CCCCCCNC(=O)c1cc(-c2ccco2)nc2ccccc12	–	?	?	–	?	–[10 µM]
CN(C)C(=O)c1ccc(NC(=O)c2cccnc2)cc1	–	32µM	–	–	–	–
CCCc1cc(C(=O)Nc2c(C)n(C)n(-c3ccccc3)c2=O)no1	–	–	–	–	–	–
COC(=O)[C@@]1(Cc2ccccc2)[C@H]2c3cc(C(=O)N(C)C)n(Cc4cc(C)n(C)n4)c3C[C@H]2CN1C(=O)c1ccccc1	–	–	–	·	·	–
Nc1c(C(=O)Nc2ccccc2)sc2nc3c(c(-c4ccco4)c12)CCC3	–	–	–	–	–	·
COc1ccc(C(=O)NC(=S)Nc2ccccc2N2CCCCC2)cc1[N+](=O)[O-]	–	–	?	–	–	–[10 µM]
OCCNNC(=S)NC1CC2C=CC1C2 (centres undefined)	–	·	–	·	–[9.22 µM]	–[10 µM]
Cc1ccccc1S(=O)(=O)Cc1ccc(C(=O)NCc2ccc(F)cc2)o1	–	·	–	·	–	–
COC(=O)c1cccc(NC(=O)c2ccc3c(c2)C(=O)N(CC2CCCO2)C3=O)c1 (centres undefined)	–	–	1.4µM	?	–	–
Cc1cc(C)nc(N/N=C/C2=C(N3CCOCC3)C(=C/c3ccccc3)/CC2)n1	–	17.8µM	–	–	–	·
Cc1ccccc1CN(CC1CCC(C(=O)O)CC1)C(=S)Nc1ccccc1F (centres undefined)	–	·	–	·	–	–
O=C(CN1C(=O)NC2(CCCCCCC2)C1=O)N1CCN(C(=O)c2ccco2)CC1	–	–	11.2µM	–	–	–[10 µM]
Cc1ccc(OCc2nc(-c3ccccn3)no2)c(Br)c1	–	18µM	?	–	?	–
O=C(/C=C/c1cccc2ccccc12)N1CCOCC1	–	·	·	·	–[9.22 µM]	–[10 µM]
Cc1ccc(C(=O)Nc2cccc(C(=O)O)c2)cc1	–	–	–	–	–	–
SMILES	RGS12 GoLoco inh	HPGD block	ALDH1A1 block	PNC assembly inh	HTT aggregate	HTT ATP protect
COC(=O)N1C2=C(c3ccccc3[C@@H]1CC(=O)Nc1ccc3ccc4cccc5ccc1c3c45)[C@@H]1C(=O)N(c3ccccc3)C(=O)[C@@H]1[C@H](C)C2	–[14.2 µM]	?	–[13.5 µM]	·	·	–[10 µM]
O=C(Nc1ccc2c(c1)OCO2)c1cccs1	–	25µM	?	–	–	–
O=C(NCc1ccccc1)c1cccc(OCC(=O)N2CCN(C(=O)c3ccco3)CC2)c1	–	–	16µM	–	–	–[10 µM]
O=C(O)CCC(=O)N1CCc2cc(S(=O)(=O)NC3CCCC3)ccc21	–	13µM	–	–	–	–
COC(=O)c1ccc(-c2noc(CN(C)CCC3CCCCO3)n2)cc1 (centres undefined)	–	·	8.91µM	·	–[9.22 µM]	–[10 µM]
O=C(CSc1cccc[n+]1[O-])c1cc2ccccc2o1	–	28µM	?	–	–	–[10 µM]
CN1CCN(Cc2c(O)ccc3cc(Br)ccc23)CC1	–	·	25.1µM	·	–	–
COC(=O)/C(C#N)=C/c1c(-c2ccccc2)nc2n1CCS2	–	·	1.4µM	·	–[9.22 µM]	–[10 µM]
Cc1cc(C)nc(SCC(=O)NN=C2CCCC2)n1	–	·	–	·	–	–
Fc1ccc(Nc2nc(-c3cccnc3)nc3ccccc23)cc1	–	?	–	·	·	–
COc1ccc(C2C(C(=O)c3cccs3)=C(O)C(=O)N2c2nncs2)cc1 (centres undefined)	1.78µM	–	–	–	–	–

Source: PubChem (National Center for Advancing Translational Sciences (NCATS))
